# Measured values as given in PubChem BioAssay (NCATS).
# Values without a mark were called inactive. Records with an inconclusive call do not appear. A call without a number means that no potency is given here. The source made the active and inactive calls. Unless noted, calls come from the whole dose curve; as a rule, active = well fitted curve in the direction sought with a large enough effect; inconclusive = small, poorly fitted or top-dose-only effect, or another doubt; inactive = no such curve, though single readings can be large; an effect the other way counts as inactive or inconclusive.
# Assays:
# [1] = molecular target: Cytochrome P450 1A2 (Homo sapiens) (UniProt P05177); test: p450-cyp1a2 (AID 410; calls by dose curve; note: potency is the fitted concentration of half-maximal effect)
# Chain of Cytochrome P450 1A2 (Homo sapiens) (P05177 whole entry, looked up): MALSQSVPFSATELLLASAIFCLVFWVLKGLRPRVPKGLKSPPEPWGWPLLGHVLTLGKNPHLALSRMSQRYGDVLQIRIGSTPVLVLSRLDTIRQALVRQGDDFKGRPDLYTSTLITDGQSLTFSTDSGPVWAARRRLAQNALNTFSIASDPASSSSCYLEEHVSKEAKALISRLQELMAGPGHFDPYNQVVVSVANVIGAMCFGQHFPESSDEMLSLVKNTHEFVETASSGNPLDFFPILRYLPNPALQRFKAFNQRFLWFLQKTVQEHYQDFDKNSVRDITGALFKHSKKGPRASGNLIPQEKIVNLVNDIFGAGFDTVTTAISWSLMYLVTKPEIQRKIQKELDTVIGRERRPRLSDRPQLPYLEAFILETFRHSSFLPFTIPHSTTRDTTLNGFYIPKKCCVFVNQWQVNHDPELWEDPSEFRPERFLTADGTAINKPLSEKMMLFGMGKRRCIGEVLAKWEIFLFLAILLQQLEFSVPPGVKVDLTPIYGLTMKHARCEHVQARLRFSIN
# Summary of the method: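 O-Demethylation of luciferin 6' methyl ether by human CYP1A2 is monitored as luciferase luminescence. Substrate sits at Km (100uM); enzyme is 20nM. Values are scaled to 57 uM furafylline as maximal inhibition.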
# [2] = molecular target: Glucocorticoid receptor (Homo sapiens) (UniProt P04150); test: GR-GFP Redistribution (AID 450;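 active = compounds whose dose series gives a full or clear partial fitted curve of increased nuclear translocation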; note: potency is the fitted concentration of half-maximal effect)
# Chain of Glucocorticoid receptor (Homo sapiens) (P04150 whole entry, looked up, the tested form may be a part): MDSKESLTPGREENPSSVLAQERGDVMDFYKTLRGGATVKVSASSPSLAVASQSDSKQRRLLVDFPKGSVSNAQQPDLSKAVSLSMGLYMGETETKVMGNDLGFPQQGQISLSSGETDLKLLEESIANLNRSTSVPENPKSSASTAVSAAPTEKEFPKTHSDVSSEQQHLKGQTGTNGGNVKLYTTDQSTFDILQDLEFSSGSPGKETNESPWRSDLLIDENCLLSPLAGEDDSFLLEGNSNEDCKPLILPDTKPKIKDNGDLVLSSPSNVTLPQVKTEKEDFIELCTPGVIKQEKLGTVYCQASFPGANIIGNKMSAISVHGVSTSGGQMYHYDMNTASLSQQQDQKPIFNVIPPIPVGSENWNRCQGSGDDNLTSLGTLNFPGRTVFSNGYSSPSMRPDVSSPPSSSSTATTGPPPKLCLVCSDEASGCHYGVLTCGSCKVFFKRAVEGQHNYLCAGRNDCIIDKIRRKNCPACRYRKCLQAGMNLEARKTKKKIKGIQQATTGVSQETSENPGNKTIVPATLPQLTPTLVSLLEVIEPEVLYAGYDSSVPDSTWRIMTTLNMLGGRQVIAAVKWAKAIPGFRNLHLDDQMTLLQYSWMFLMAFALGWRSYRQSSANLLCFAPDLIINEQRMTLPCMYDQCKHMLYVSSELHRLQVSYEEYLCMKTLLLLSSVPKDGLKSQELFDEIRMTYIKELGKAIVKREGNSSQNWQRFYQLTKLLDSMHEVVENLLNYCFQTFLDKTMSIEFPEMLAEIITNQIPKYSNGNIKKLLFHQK
# [3] = molecular target: Glucocorticoid receptor (Homo sapiens) (UniProt P04150); test: GR-EFC Redistribution (AID 451; calls by dose curve; note: potency is the fitted concentration of half-maximal effect); settings: CHO-K1 GR-EFC translocation, beta-gal luminescence, 2 h
# Summary of the method: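 CHO-K1 cells stably expressing nuclear-localized β-gal enzyme acceptor and GR fused C-terminally to the enzyme donor fragment; ligand-driven nuclear translocation restores β-gal by complementation. Compounds titrated up to 46 uM final, 2 h at 37 °C; luminescence read.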
# [4] = molecular target: Mitogen-activated protein kinase 10 (Mus musculus) (UniProt Q61831); test: JNK3 AlphaScreen Assay (AID 530; active = well fitted curve in either direction with a large enough effect, not every such curve was filed as active;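 note: kinase came from lysate of stimulated human HepG2 cells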; note: potency is the fitted concentration of half-maximal effect)
# Summary of the method: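 Phosphorylation of biotinylated GST-cJun(1-79) at Ser73 is measured by AlphaScreen proximity luminescence. Enzyme is JNK3 in HepG2 lysates activated with interleukin-1beta and tumor necrosis factor alpha; ATP is 10 uM final.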
# [5] = molecular target: 3',5'-cyclic-AMP phosphodiesterase 4B (Homo sapiens) (UniProt Q07343); test: qHTS Assay for Inhibitors of PDE-IV (AID 607; active = well fitted activation curve with a large enough effect in the main read-out, with a control signal flat, not every such curve was filed as active)
# Chain of 3',5'-cyclic-AMP phosphodiesterase 4B (Homo sapiens) (Q07343 whole entry, looked up): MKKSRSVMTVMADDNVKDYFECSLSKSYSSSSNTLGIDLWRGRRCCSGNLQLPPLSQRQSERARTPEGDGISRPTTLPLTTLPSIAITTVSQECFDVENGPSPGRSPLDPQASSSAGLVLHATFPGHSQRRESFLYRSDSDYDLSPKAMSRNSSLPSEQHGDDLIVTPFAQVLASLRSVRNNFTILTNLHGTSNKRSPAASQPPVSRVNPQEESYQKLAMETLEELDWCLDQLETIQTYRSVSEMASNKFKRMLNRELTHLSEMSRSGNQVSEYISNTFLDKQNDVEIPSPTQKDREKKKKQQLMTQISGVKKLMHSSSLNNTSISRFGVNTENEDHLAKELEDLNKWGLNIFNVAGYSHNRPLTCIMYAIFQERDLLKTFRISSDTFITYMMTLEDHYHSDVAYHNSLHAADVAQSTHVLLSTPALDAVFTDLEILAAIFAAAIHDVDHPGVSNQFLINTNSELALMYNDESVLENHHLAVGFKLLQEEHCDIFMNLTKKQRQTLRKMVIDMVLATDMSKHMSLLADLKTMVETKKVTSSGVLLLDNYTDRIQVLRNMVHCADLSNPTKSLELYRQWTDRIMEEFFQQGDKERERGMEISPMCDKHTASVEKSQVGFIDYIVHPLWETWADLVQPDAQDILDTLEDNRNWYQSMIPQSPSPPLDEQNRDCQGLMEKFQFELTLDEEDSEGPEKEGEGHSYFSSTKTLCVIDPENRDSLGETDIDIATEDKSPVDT
# Summary of the method: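 The readout is membrane depolarisation from a cAMP-sensing CNG channel, detected with a potential dye at ex 535/em 590. Cells were HEK293-derived (endogenous PDE-IV) at 1000 cells/well, titrated up to 22.9 uM final.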
# [6] = molecular target: Cytochrome P450 2C9 (Homo sapiens) (UniProt P11712); test: qHTS Assay for Inhibitors and Substrates of Cytochrome P450 2C9 (AID 883); note: nearly all actives have a fitted effect of over 60% in size; note: potency is the fitted concentration of half-maximal effect
# Chain of Cytochrome P450 2C9 (Homo sapiens) (P11712 whole entry, looked up): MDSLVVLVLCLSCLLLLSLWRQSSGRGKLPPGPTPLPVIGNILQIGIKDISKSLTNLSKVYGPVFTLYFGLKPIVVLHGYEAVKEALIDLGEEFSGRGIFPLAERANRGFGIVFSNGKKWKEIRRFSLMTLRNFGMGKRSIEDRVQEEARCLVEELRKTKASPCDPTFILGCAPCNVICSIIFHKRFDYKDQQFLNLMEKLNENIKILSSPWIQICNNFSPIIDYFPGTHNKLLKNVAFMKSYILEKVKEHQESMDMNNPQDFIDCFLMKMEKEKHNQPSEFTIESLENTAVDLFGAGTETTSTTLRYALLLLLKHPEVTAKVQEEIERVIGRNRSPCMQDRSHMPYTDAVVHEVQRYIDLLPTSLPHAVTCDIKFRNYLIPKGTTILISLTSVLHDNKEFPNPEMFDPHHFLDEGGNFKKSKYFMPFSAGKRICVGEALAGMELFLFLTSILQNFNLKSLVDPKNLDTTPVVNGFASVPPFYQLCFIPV
# Summary of the method: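 CYP2C9 deoxyluciferin hydroxylation, 37C, 60 min with NADPH regeneration; 10nM enzyme, 100uM Luciferin-H (KM). Glo detection reagent stopped reaction; luminescence normalized to sulphaphenazole (57uM) full inhibition.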
# [7] = molecular target: Cytochrome P450 2D6 (Homo sapiens) (UniProt P10635); test: qHTS Assay for Inhibitors and Substrates of Cytochrome P450 2D6 (AID 891); note: nearly all actives have a fitted effect of over 60% in size; note: potency is the fitted concentration of half-maximal effect
# Chain of Cytochrome P450 2D6 (Homo sapiens) (P10635 whole entry, looked up): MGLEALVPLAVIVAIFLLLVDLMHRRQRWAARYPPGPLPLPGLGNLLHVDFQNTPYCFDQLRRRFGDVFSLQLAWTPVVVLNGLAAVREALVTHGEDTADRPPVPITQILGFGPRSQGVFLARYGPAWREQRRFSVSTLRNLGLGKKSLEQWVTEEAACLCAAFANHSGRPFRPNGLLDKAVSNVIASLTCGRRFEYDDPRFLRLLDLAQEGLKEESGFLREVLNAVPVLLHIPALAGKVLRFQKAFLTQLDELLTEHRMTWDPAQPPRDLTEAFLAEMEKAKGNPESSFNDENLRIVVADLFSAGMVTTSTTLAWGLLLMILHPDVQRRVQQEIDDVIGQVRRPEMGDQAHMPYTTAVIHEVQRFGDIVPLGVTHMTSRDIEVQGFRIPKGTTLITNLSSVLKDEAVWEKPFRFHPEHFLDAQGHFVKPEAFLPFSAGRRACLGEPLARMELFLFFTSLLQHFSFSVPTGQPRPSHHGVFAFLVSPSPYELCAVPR
# Summary of the method: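 Luminescent read-out of luciferin formed by 5 nM human CYP2D6 demethylating 30 uM Luciferin-ME EGE (Km level) over 60 min at room temperature after NADPH regeneration addition. Data normalized to full inhibition by 1.43 uM quinidine.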
# [8] = molecular target: Cytochrome P450 2C19 (Homo sapiens) (UniProt P33261); test: qHTS Assay for Inhibitors and Substrates of Cytochrome P450 2C19 (AID 899); note: nearly all actives have a fitted effect of over 60% in size; note: potency is the fitted concentration of half-maximal effect
# Chain of Cytochrome P450 2C19 (Homo sapiens) (P33261 whole entry, looked up): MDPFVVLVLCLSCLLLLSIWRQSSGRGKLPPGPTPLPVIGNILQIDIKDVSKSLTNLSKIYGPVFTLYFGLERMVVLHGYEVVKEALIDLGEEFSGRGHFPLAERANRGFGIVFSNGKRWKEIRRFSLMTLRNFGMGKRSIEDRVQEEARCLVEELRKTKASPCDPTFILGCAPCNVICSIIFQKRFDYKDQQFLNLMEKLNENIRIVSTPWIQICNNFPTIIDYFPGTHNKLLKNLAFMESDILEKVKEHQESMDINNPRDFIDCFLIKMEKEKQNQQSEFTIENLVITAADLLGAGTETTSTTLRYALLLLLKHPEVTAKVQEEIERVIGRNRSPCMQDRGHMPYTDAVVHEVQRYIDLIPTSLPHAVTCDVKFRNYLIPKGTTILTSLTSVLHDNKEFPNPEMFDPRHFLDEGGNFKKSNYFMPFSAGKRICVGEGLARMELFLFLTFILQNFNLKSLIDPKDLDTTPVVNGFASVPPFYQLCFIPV
# Summary of the method: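 In 50mM KPO4, the reaction held 5nM enzyme and KM-level (10uM) Luciferin-H EGE; it ran 60 min at 37C after NADPH regeneration and a 10 min compound preincubation. Luminescence values were scaled to 57uM ketoconazole as complete inhibition.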
# [9] = molecular target: Cytochrome P450 3A4 (Homo sapiens) (UniProt P08684); test: qHTS Assay for Inhibitors and Substrates of Cytochrome P450 3A4 (AID 884); note: nearly all actives have a fitted effect of over 50% in size; note: potency is the fitted concentration of half-maximal effect
# Chain of Cytochrome P450 3A4 (Homo sapiens) (P08684 whole entry, looked up): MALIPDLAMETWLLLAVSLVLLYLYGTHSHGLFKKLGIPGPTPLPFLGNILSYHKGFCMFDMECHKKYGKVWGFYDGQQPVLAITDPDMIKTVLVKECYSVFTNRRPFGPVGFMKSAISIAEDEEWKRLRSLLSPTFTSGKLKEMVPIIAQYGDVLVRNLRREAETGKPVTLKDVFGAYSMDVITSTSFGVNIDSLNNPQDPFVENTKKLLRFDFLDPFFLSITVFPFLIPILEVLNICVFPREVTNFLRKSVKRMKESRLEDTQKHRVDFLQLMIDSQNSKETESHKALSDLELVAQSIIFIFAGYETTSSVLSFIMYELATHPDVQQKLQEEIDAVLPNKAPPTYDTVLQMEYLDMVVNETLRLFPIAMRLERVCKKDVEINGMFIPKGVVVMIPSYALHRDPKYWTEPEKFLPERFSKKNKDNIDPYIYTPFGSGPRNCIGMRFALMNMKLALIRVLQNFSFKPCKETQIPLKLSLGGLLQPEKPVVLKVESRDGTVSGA
# Summary of the method: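 Luminescent readout of luciferin produced by CYP3A4 (20 nM) dealkylation of Luciferin-PPXE, 25 uM (its KM). NADPH-driven reaction ran 60 min at RT after 10 min compound preincubation; data scaled to 57 uM ketoconazole as 100% inhibition.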
# [10] = molecular target: Cytochrome P450 3A4 (Homo sapiens) (UniProt P08684); test: qHTS Assay for Activators of Cytochrome P450 3A4 (AID 885); note: nearly all actives have a fitted effect of over 65% in size
# Summary of the method: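 Activators are scored by enhanced luminescence from CYP3A4 conversion of luciferin-PPXE (25uM, equal to KM) to luciferin, after 60 min at RT with an NADPH-regenerating system.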
# [11] = molecular target: DNA dC->dU-editing enzyme APOBEC-3G (Homo sapiens) (UniProt Q9HC16); test: qHTS for inhibitors of Vif-A3G interactions: Validation (AID 588379)
# Chain of DNA dC->dU-editing enzyme APOBEC-3G (Homo sapiens) (Q9HC16 whole entry, looked up): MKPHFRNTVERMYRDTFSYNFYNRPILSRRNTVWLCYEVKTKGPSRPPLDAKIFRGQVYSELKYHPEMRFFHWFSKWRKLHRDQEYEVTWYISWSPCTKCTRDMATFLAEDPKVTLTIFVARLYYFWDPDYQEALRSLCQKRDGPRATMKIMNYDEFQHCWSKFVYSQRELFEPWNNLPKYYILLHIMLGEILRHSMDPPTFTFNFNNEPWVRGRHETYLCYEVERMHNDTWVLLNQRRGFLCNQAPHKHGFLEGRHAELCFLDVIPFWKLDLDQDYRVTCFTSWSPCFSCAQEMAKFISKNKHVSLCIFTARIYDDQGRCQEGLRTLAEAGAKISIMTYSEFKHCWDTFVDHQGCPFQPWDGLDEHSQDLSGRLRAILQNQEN
# Summary of the method: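 Yellow fluorescence (Ex 488, Em 500-530) of Vif-coexpressing HeLa A3G-eYFP cells, scanned by Acumen cytometer, reports blocked A3G degradation. Cells plated at 700/well overnight at 37 deg C before compound addition, then a further overnight compound incubation at 37 deg C.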
# [12] = molecular target: Ubiquitin carboxyl-terminal hydrolase 1 (Homo sapiens) (UniProt O94782); test: Inhibitors of USP1/UAF1: Pilot qHTS (AID 504865);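 note: rhodamine fluorescence freed from ubiquitin-rhodamine substrate followed over time; top concentration of the series differs between compounds; nearly all actives have a fitted effect of over 35% in size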
# Summary of the method: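 USP1/UAF1 complex (1nM) preincubated with compound 15 min at room temperature, then Ub-Rho substrate (150nM final) added. Fluorescence read kinetically at 480/540 nm, 6 reads every 60 seconds. Buffer: 50mM HEPES pH 7.8, 0.5mM EDTA, 0.1 mg/ml BSA, 1mM TCEP, 0.01% Tween-20.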
SMILES,Potency [1],Potency [2],Potency [3],Potency [4],Potency [5],Potency [6],Potency [7],Potency [8],Potency [9],Potency [10],outcome [11],Potency [12]
CC(=O)Oc1ccc(/C=C\C(=O)C[C@@H]2O[C@@H](Oc3cc(OC(C)=O)c4c(c3)O[C@@H](c3ccc(OC(C)=O)cc3)CC4=O)[C@H](OC(C)=O)[C@H](OC(C)=O)[C@@H]2OC(C)=O)cc1,inactive,> 46 µM,> 46 µM,inactive,inactive,inactive,inactive,inactive,,,,
C[C@H]1[C@H](C)CC[C@@]2(C(=O)O)CC[C@]3(C)C(=CC[C@H]4[C@@]5(C)C[C@@H](O)[C@H](O)[C@@](C)(CO)[C@@H]5CC[C@@]43C)[C@@H]12,inactive,> 46 µM,> 46 µM,inactive,inactive,inactive,inactive,inactive,,,,
O=c1cc(-c2ccc(O)cc2O)oc2ccccc12,1.26 µM (active),> 46 µM,> 46 µM,inactive,inactive,5.01 µM (active),inactive,,3.16 µM (active),inactive,inactive,
O=c1c(O)c(-c2ccc(O)cc2)oc2cc(O)ccc12,0.1 µM (active),> 46 µM,> 46 µM,inactive,inactive,10 µM (active),,15.8 µM (active),,inactive,inactive,
CC1(C)[C@@H](O)CC[C@@]2(C)[C@H]1CC[C@]1(C)[C@H]2C(=O)C=C2[C@@H]3C[C@@](C)(C(=O)O)CC[C@]3(C)CC[C@@]21C,inactive,> 46 µM,> 46 µM,inactive,inactive,inactive,inactive,inactive,,,,
O=C(/C=C\c1ccc(O)c(O)c1)O[C@H]1C[C@@](O)(C(=O)O)C[C@H](O)[C@@H]1O,inactive,> 46 µM,> 46 µM,inactive,inactive,inactive,inactive,inactive,,,,
COc1cc(O)c2c(=O)cc(-c3ccccc3)oc2c1,0.0251 µM (active),> 46 µM,> 46 µM,inactive,,,inactive,0.398 µM (active),10 µM (active),inactive,inactive,
COc1ccc2c(=O)cc(-c3ccccc3)oc2c1O,0.0158 µM (active),> 46 µM,> 46 µM,inactive,inactive,15.8 µM (active),inactive,5.01 µM (active),,inactive,inactive,
COc1cccc2oc(-c3ccc(O)cc3)cc(=O)c12,0.398 µM (active),> 46 µM,> 46 µM,inactive,,,,10 µM (active),15.8 µM (active),inactive,inactive,
O[C@@H]1[C@@H]2c3cc4c(cc3CN3CCC(=C[C@@H]1O)[C@H]23)OCO4,15.8 µM (active),> 20.6 µM,> 20.6 µM,inactive,inactive,,,,,,,inactive
COc1ccccc1-c1cc(=O)c2cc(O)ccc2o1,0.2 µM (active),> 46 µM,> 46 µM,inactive,,inactive,inactive,0.398 µM (active),12.6 µM (active),inactive,inactive,
O=c1cc(-c2cccc(O)c2O)oc2ccccc12,1 µM (active),> 46 µM,> 46 µM,3.98 µM (active),,12.6 µM (active),,,,inactive,inactive,
COc1ccccc1-c1oc2ccccc2c(=O)c1OC,0.2 µM (active),> 46 µM,> 46 µM,inactive,,25.1 µM (active),inactive,7.94 µM (active),,inactive,inactive,
Cc1ccc(C(=O)[C@@H]2[C@@H]3[C@@H](C(=O)[C@@H]4OC[C@H]3O4)[C@@H]3C=Cc4ccccc4N23)cc1,15.8 µM (active),> 46 µM,> 46 µM,,inactive,10 µM (active),,15.8 µM (active),,,,
CC(C)C[C@H](NC(=O)[C@@H](NC(=O)N[C@@H](Cc1ccccc1)C(=O)O)[C@H]1CCN=C(N)N1)C(=O)N[C@H](C=O)Cc1ccccc1,inactive,> 46 µM,> 46 µM,inactive,,inactive,inactive,,,,,
COc1ccc2c(c1)[C@]1(C)CCC[C@](C)(CO)[C@@H]1CC2,15.8 µM (active),> 46 µM,> 46 µM,inactive,,7.94 µM (active),inactive,3.16 µM (active),,,,

SMILES,Potency [1],Potency [2],Potency [3],Potency [4],Potency [5],Potency [6],Potency [7],Potency [8],Potency [9],Potency [10],outcome [11],Potency [12]
O=c1cc(-c2ccccc2O)oc2cc(O)cc(O)c12,0.251 µM (active),> 46 µM,> 46 µM,,inactive,5.01 µM (active),,3.98 µM (active),3.98 µM (active),inactive,inactive,
O=c1cc(-c2ccccc2O)oc2ccc3ccccc3c12,1 µM (active),> 46 µM,> 46 µM,,,,20 µM (active),,,inactive,inactive,
CC(=O)[C@H]1[C@H]2[C@H](C(=O)[C@@H]3OC[C@H]2O3)[C@@H]2c3ccccc3C=CN12,31.6 µM (active),> 46 µM,> 46 µM,inactive,inactive,,inactive,,,,,
CC1(C)CCC[C@@]2(C)[C@@H]1CC[C@]1(C)OC(=O)C[C@@H]21,inactive,> 46 µM,> 46 µM,inactive,,,inactive,15.8 µM (active),,,,
Cc1ccc(C[C@H](Cc2nc3ccccc3[nH]2)c2nc3ccccc3[nH]2)cc1,3.98 µM (active),> 46 µM,> 46 µM,inactive,,12.6 µM (active),0.0794 µM (active),5.01 µM (active),,,,
C=C(CO)[C@H]1Cc2c(ccc3c2O[C@H]2COc4cc(OC)c(OC)cc4[C@@H]2C3=O)O1,inactive,> 46 µM,> 46 µM,,inactive,inactive,inactive,,,,,
Cc1c(-c2ccccc2)oc2cc(O)ccc2c1=O,0.251 µM (active),> 46 µM,> 46 µM,,,2.51 µM (active),inactive,0.126 µM (active),15.8 µM (active),inactive,inactive,
COc1ccc(-c2oc3cc(OC)c(OC(C)=O)c(OC)c3c(=O)c2OC)cc1OC(C)=O,12.6 µM (active),> 46 µM,> 46 µM,,,,inactive,inactive,5.01 µM (active),inactive,inactive,
O=c1c(O)c(-c2ccc(O)c(O)c2)oc2c(OC[C@H]3O[C@@H](O)[C@@H](O)[C@H](O)[C@@H]3O)c(O)cc(O)c12,inactive,> 46 µM,> 46 µM,,inactive,inactive,inactive,inactive,,,,
CC(=O)c1c(O)c(C)c(O)c2c1OC1=CC(=O)[C@H](C(C)=O)C(=O)[C@]12C,3.16 µM (active),> 46 µM,> 46 µM,,inactive,,inactive,inactive,,,,
CC(=O)O[C@@H]1CC[C@]2(C)[C@H]3CC[C@]4(C)[C@H](C[C@H]5CCCC[C@@]54C(C)=O)[C@@H]3CC(=O)[C@@]2(O)C1,20 µM (active),> 46 µM,> 46 µM,inactive,inactive,,inactive,,,,,
O=c1c2ccccc2oc2cc(O)c([C@@H]3COC[C@@H](CO)[C@@H](O)[C@@H](O)[C@H]3O)c(O)c12,inactive,> 46 µM,> 46 µM,inactive,,inactive,inactive,inactive,,,,
O=c1cc(-c2ccc(O)c(O)c2)oc2cccc(O)c12,0.158 µM (active),> 46 µM,> 46 µM,,inactive,,inactive,,15.8 µM (active),inactive,inactive,
O=C(CCc1ccc(O)cc1)c1c(O)cc(O)cc1O[C@@H]1O[C@@H](CO)[C@@H](O)[C@@H](O)[C@H]1O,inactive,> 46 µM,> 46 µM,inactive,inactive,,inactive,,,,,
Cc1ccc2oc(-c3ccccc3)c(O)c(=O)c2c1,0.398 µM (active),> 46 µM,> 46 µM,,inactive,inactive,inactive,inactive,inactive,,inactive,
